Most compounds without a hit are left out; they make up all but 4% or so of the library.
Mdm2 MdmX PPI – inhibitors of human Mdm2/MdmX interaction; O15151+Q00987; SaOS-2 split-luciferase Mdm2/MdmX complementation, luminescence; inhibition, % at 8 µM; hit rate 3% among 330,000; AID 485346;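 active = inhibition of at least 50% at 8 µM in the primary screen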
Target sequence (O15151 whole entry, looked up): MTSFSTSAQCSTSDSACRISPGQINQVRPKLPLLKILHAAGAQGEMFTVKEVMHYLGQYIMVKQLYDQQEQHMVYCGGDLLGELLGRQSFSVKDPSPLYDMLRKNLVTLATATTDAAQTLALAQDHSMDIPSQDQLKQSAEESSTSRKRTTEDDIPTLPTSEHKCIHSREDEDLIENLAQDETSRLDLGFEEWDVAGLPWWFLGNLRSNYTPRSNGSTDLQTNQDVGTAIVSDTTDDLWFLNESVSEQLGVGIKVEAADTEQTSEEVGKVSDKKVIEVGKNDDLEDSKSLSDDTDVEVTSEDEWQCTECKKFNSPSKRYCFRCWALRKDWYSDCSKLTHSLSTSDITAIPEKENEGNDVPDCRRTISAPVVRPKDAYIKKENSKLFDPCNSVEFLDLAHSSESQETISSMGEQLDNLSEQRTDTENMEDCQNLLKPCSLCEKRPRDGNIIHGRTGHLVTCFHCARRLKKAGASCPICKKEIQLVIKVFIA
Target sequence (Q00987 whole entry, looked up): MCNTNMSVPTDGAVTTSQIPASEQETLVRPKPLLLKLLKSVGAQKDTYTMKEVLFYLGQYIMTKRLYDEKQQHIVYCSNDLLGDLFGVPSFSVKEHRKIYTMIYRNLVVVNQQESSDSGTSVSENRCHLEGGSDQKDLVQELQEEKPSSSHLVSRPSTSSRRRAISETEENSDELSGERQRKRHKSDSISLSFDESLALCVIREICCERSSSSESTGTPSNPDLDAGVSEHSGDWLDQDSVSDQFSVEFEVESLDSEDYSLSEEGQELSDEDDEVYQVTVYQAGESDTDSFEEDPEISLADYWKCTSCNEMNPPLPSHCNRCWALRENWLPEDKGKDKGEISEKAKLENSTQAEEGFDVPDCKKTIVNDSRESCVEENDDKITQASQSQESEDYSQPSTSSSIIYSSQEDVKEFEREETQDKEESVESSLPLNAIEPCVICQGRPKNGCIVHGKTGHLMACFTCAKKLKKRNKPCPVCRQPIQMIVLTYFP
697 NFkB inh – inhibitors of the PMA/ionomycin-induced NF-kB reporter in 697 B cells; hit rate 0.33% among 330,000; inhibition, % at 4 µM; 697 B-cell NF-kB luciferase reporter, 16 h; in the data active = inhibition above about 35%
Beta cell apopt – beta cell apoptosis inhibition; protection from apoptosis, % (no concentration beside the values); hit rate 0.8% among 300,000; INS-1E cytokine-induced death, ATP luminescence, 48 h; percent of positive-control rescue, neutral wells zero; AID 435005;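 active = Every replicate reaches about 75%, or at least half do and their mean reaches it too, limit read from the data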;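 also: 0% = cytokine-treated negative control wells and 100% = positive control rescue; higher means more ATP so stronger rescue from cytokine killing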
Gli-Sufu block – blocks Gli-Sufu signaling in a luciferase reporter; Sufu-KO-LIGHT fibroblasts, Gli luciferase reporter luminescence; inhibition, % at 5 µM; hit rate 0.74% among 340,000; AID 588413;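 active = inhibition above about 55%, limit read from the data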;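 also: 0% = DMSO-treated cells and 100% = wells with medium but no cells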
Jurkat NFkB inh – lowers PMA/ionomycin-induced NF-kB signal in Jurkat cells; inhibition, % at 4 µM; PMA/ionomycin-induced NF-kB luciferase reporter, luminescence; hit rate 0.53% among 330,000; in the data active = inhibition above about 50%
Jurkat NFkB conf – lowers PMA/ionomycin-induced NF-kB signal in Jurkat cells. shares compounds with Jurkat NFkB inh. Jurkat NF-kB luciferase, 16 h. inhibition, % at 4 µM. hit rate 27% among 2,700;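 active = inhibition reaching about 45% at 4 µM in either replicate, limit read from the data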;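 also: plate controls were PMA/ionomycin stimulated DMSO wells for no effect and unstimulated DMSO wells for full effect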
697 NFkB conf – inhibitors of the PMA/ionomycin-induced NF-kB reporter in 697 B cells, retest. shares compounds with 697 NFkB inh. 697 B-cell NF-kB luciferase, 16 h. inhibition, % at 4 µM. hit rate 35% among 2,000; in the data active = inhibition mostly above about 28%, no sharp cut-off; inactive = mostly below about 22%
Mdm2-MdmX conf – human Mdm2/MdmX binding inhibition, confirmed; luminescent assay; hit rate 55% among 10,000; shares compounds with Mdm2 MdmX PPI; inhibition, % at 8 µM; in the data active = inhibition above about 40%
FLuc counter – inhibits full-length luciferase, flagging false Mdm2/MdmX hits. shares compounds with Mdm2 MdmX PPI. SaOS-2 full-length luciferase counterscreen, luminescence. inhibition, % at 8 µM. hit rate 77% among 6,200;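 active = mean inhibition at 8 µM reaching about 37%, which flags the compound as non-specific, limit read from the data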;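 also: p53-null SaOS-2 cells with luciferase driven by a doxycycline-inducible promoter; compound on cells about two nights before reading with doxycycline added after day one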
Gli antag conf – confirmation of Gli-SUFU pathway antagonists | shares compounds with Gli-Sufu block | Sufu-KO-LIGHT cells, Gli luciferase reporter, luminescence | inhibition, % at 5 µM | hit rate 40% among 2,500 | AID 602428;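 active = mean inhibition at 5 µM reaching about 45%, limit read from the data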;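 also: plate controls were DMSO-treated cells for no effect and wells lacking cells for full effect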
Gli cytotox – cytotoxic in Gli-SUFU antagonist counter-screen | shares compounds with Gli-Sufu block | Sufu-KO-LIGHT cells cytotoxicity, ATP luminescence | cytotoxicity, % at 5 µM | hit rate 32% among 2,500 | AID 651994;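 active = mean cytotoxicity at 5 µM above about 25%, limit read from the data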;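 also: cells exposed to compound overnight for roughly 16 to 18 hours; plate controls were DMSO wells with cells for no effect and medium without cells for full effect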
Wnt3a cs – counter-screen for Gli-SUFU antagonists: Wnt3a reporter inhibition | shares compounds with Gli-Sufu block | Wnt-LIGHT cells, Wnt3a-driven luciferase reporter, luminescence | inhibition, % at 6.25 µM | hit rate 20% among 2,500 | AID 651995;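 active = mean inhibition above about 25%, limit read from the data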
* = called active by the depositor; x = no result given.

SMILES	Mdm2 MdmX PPI	697 NFkB inh	Beta cell apopt	Gli-Sufu block	Jurkat NFkB inh	Jurkat NFkB conf	Mdm2-MdmX conf	Gli antag conf	Gli cytotox	Wnt3a cs	others
O=C(Nc1nc2c(s1)CCCC2)c1cccs1	-126	-252	20	-84	-134	x	x	x	x	x	697 NFkB conf=-264
COc1ccc(C(=O)N2CCN(c3ccc([N+](=O)[O-])c(NCCc4ccc(OC)c(OC)c4)c3)CC2)cc1	22	15	106*	79*	73*	75*	x	76*	32*	-17
Cc1ccc(C2=Nc3ccccc3N=C(C(Cl)Cl)C2)cc1	-29	-149	20	-24	-162	-91	x	x	x	x
Brc1ccc(C2NCCS2)cc1 (configuration not stated)	19	18	-8	-11	5	x	x	x	x	x
COc1ccccc1NC(=O)c1cnc(Nc2ccccc2OC)c2ccccc12	52*	-56	26	0	59*	41	58*	x	x	x	FLuc counter=66*
COc1ccc(C2=NOC(C(=O)NCc3ccccc3)C2)cc1 (configuration not stated)	39	-92	-2	55*	64*	14	x	38	54*	-31
Cc1cc(C(=O)CN2C(=O)c3ccccc3S2(=O)=O)c(C)n1C(C)C	56*	10	-1	57*	55*	19	41*	49*	12	44*	FLuc counter=37*
Cc1ccc(C(=O)CN2C(=O)c3ccccc3S2(=O)=O)cc1	98*	73*	-2	78*	81*	66*	96*	87*	26*	95*	697 NFkB conf=51*;FLuc counter=23
Cc1cccc(N(C)S(=O)(=O)c2ccc(-c3cnc(C4CC4)o3)cc2)c1	74*	-122	54	59*	62*	54*	59*	57*	55*	-15	FLuc counter=103*
COC(=O)c1cc(C(=O)OC)n(Cc2ccc(F)cc2)c1C	-21	-14	-4	-8	-8	x	x	x	x	x
CC1CCCN(c2ncnc3c2cnn3-c2ccc(Cl)cc2)C1 (configuration not stated)	96*	-8	3	81*	60*	87*	95*	92*	67*	106*	FLuc counter=42*
Cn1nc(CC(=O)Nc2ccc(N3CCN(C(=O)OC(C)(C)C)CC3)cc2)c2ccccc2c1=O	11	46*	3	66*	55*	53*	x	78*	39*	37*	697 NFkB conf=1
O=C(Nc1ccccc1OC(=O)c1ccccc1)c1ccccc1	x	x	x	4	x	x	x	x	x	x
COc1cc(C2C(C#N)=C(N)Oc3cc4c(cc32)OCO4)cc(OC)c1OC (configuration not stated)	81*	-140	64	58*	77*	46	68*	56*	51*	4	FLuc counter=126*
CN(C)c1cc[n+](CC(=O)c2ccc(-c3ccccc3)cc2)cc1	60*	62*	106*	88*	73*	60*	44*	86*	38*	39*	697 NFkB conf=46*;FLuc counter=48*
CN(C)CCCn1cnc2c(c1=N)C(c1ccccc1)c1ccc3ccccc3c1O2 (configuration not stated)	100*	2	98*	12	87*	24	100*	x	x	x	FLuc counter=52*
Cn1c(N=Nc2ccccc2)nc2ccccc21	-133	-432	57	-102	-110	x	x	x	x	x	697 NFkB conf=-398
Cn1nc(C(C)(C)C)cc1C(=O)NCc1cc(F)cc2c1OCOC2	25	23	102*	58*	65*	60*	x	70*	26*	37*
CC1CCN(CCCNC(=O)C2CCC(CNS(=O)(=O)c3ccccc3)CC2)CC1 (configuration not stated)	13	-7	-3	17	-22	x	x	x	x	x
Cn1nc(CC(=O)Nc2ccc3c(c2)OCCO3)c2ccccc2c1=O	31	43*	75*	66*	52*	66*	x	68*	31*	41*	697 NFkB conf=41*
CCC[C@H]1NC(=O)[C@H](C)N(C)C(=O)C(C)(C)C(=O)C(C)NC(=O)[C@H](Cc2ccc(OC)cc2)N(C)C(=O)[C@H](C(C)C)N(C)C(=O)CNC(=O)[C@H](CC(C)C)N(C)C(=O)CNC(=O)[C@H]([C@@H](C)CC)OC(=O)[C@H]1C (some centres not stated)	94*	-28	x	75*	82*	42	91*	89*	58*	61*	FLuc counter=5
Cc1cc(C)nc(NC(=O)Cc2ccc(Br)cc2)n1	-3	14	-2	15	-2	x	x	x	x	x
Cc1ccc(C(=O)NC2CCC(C)CC2)s1 (configuration not stated)	-95	-157	x	-93	-164	-66	x	x	x	x
COc1ccc(-c2cc(C(=O)NCC(C)C)no2)cc1	-114	-138	x	-92	-157	-90	x	x	x	x
CC1(C)COCN1C(=O)c1ccc(C#N)cc1	10	6	-5	52	-6	x	x	10	20	2
SMILES	Mdm2 MdmX PPI	697 NFkB inh	Beta cell apopt	Gli-Sufu block	Jurkat NFkB inh	Jurkat NFkB conf	Mdm2-MdmX conf	Gli antag conf	Gli cytotox	Wnt3a cs	others
Cc1c(C)n(Cc2ccc(F)cc2)c2ccc(C(=O)NCCN3CCOCC3)cc12	27	-20	-6	5	-6	x	x	x	x	x
CC(=O)Oc1ccc(-n2c(=O)c3ccccc3c3ccccc3c2=O)cc1	14	-1	-5	-3	10	x	x	x	x	x
Cc1ccc(-c2nc3cc(N)ccc3o2)cc1	-57	-265	-6	-80	-202	-82	x	x	x	x	697 NFkB conf=-193
Cc1cc(N2CCC(C)CC2)n2ncc(-c3ccccc3)c2n1	3	-402	5	25	-138	x	x	x	x	x	697 NFkB conf=-306
COc1ccc(-c2csc(Nc3ccccc3)n2)cc1	-200	-172	x	-121	-196	-82	x	x	x	x
O=C(c1ccccc1)c1cc([N+](=O)[O-])ccc1N1CCOCC1	34	-8	x	50	51*	49*	x	56*	53*	-42
N#Cc1ccc(-c2cccs2)nc1SCc1cccnc1	46	-37	5	60*	66*	37	x	34	55*	-39

Source: PubChem (several laboratories)
